# ALOX12 inhib: 12-hLO (ALOX12) enzyme inhibition; P18054; purified 12-hLO, xylenol orange hydroperoxide absorbance; Potency, µM (titrated, usually from 57.1 µM), for the others: at the highest dose activity change, negative = inhibition, most hits filed as inhibitors; actives 0.12% (n = 150,000); note: potency is the fitted concentration of half-maximal effect; nearly all actives have a fitted effect of over 55% in size
# Target sequence (P18054 whole entry, looked up): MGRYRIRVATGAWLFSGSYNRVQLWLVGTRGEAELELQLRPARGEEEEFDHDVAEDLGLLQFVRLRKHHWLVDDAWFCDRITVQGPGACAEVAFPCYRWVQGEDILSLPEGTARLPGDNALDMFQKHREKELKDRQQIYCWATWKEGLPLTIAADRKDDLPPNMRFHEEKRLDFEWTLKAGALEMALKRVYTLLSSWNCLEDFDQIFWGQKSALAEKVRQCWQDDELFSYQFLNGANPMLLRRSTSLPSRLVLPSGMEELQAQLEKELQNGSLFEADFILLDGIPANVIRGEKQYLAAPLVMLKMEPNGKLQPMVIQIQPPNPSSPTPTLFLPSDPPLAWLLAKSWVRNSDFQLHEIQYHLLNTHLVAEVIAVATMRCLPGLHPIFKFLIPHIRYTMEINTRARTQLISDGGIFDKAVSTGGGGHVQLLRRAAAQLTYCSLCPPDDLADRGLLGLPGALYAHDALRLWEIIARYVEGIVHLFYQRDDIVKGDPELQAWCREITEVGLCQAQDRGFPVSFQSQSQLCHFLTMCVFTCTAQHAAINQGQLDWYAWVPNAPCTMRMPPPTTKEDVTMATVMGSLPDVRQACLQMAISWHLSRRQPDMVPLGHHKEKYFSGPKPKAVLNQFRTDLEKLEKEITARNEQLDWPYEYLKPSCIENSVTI
#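 Xylenol orange chromogenic assay: hydroperoxide from 12hLO oxidises Fe(II), giving red-shifted Fe(III)-XO absorbance. Conditions: 150 nM enzyme, 40 uM arachidonic acid, 25 mM Hepes pH 7.0, 0.01% Triton X-100, 30 min, room temperature.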
# aGal spleen mod: inhibits or activates alpha-galactosidase in human spleen homogenate; Potency, µM (top dose mostly 80 µM), for the others: at the top dose activity change, negative = inhibition, hits mostly inhibitors; actives 0.008% (n = 240,000); human spleen homogenate, 4MU-alpha-Gal fluorescence, 40 min; P06280; AID 2107;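 note: potency is the fitted concentration of half-maximal effect; 0% = enzyme with vehicle and -100% = no enzyme basal signal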
#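 Human spleen homogenate (1 ug) as enzyme source, 4-methylumbelliferyl-alpha-D-galactopyranoside 1 mM final, citrate/phosphate pH 5.0 with 0.01% Tween-20. Compounds 40 min at 37C, NaOH/glycine stop; fluorescence Ex 365/Em 440, Hill-fit AC50.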
# HPGD inh: inhibitors of human 15-hydroxyprostaglandin dehydrogenase (HPGD). purified HPGD, NADH fluorescence kinetic, PGE2 substrate. Potency, µM, for inactives: top-dose activity change, negative = inhibition, usual class: inhibitors. actives 4.3% (n = 150,000). AID 894; active = well fitted inhibition curve with a large enough effect, not every such curve was filed as active; inconclusive = small, poorly fitted or top-dose-only effect, or another doubt; inactive = no such curve, though single readings can be large or run the other way; note: potency is the fitted concentration of half-maximal effect
#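 NADH formation kinetics: reaction with 30 uM PGE2 and 1 mM NAD+ (final), 20 nM enzyme, Tris-HCl pH 8 with Tween 20, after 15 min compound preincubation at room temperature. Fluorescence change, last versus first of five reads.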
# GLA inh pH 4.5: blocks human alpha-galactosidase A at pH 4.5; P06280; purified enzyme, 4-MU-alpha-Gal fluorescence, pH 4.5; activity change, negative = inhibition, % at 105 µM; 230,000 tested, under 10 active; AID 1467;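 note: 0% = full activity with enzyme and -100% = basal without enzyme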
# ALDH1A1 block: inhibitors of human aldehyde dehydrogenase 1A1; Purified ALDH1A1, NADH fluorescence, propionaldehyde substrate; Potency, µM (titrated, usually from 75.3 µM), for the others: at the top dose activity, negative = inhibition, actives largely listed as inhibitors; P00352; AID 1030; actives 7.3% (n = 220,000); active = well fitted inhibition curve with a large enough effect, not every such curve was filed as active; inconclusive = small, poorly fitted or top-dose-only effect, or another doubt; inactive = no such curve, though single readings can be large or run the other way;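 note: potency is the fitted concentration of half-maximal effect; plate controls were no enzyme wells and a reference inhibitor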
# PNC assembly inh: perinucleolar compartment assembly inhibition; PC3M PTB-GFP, PNC prevalence imaging, 16 h; stronger effect = lower value; activity change (PNC), negative = inhibition, % at 10 µM; actives 3.1% (n = 140,000); AID 2417;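 active = readout at or below -70, meaning at least 70% loss of cells showing the perinucleolar compartment, a nuclear body marking cancer cells; inconclusive = readout between -30 and a set limit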;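 note: plate controls were DMSO wells for no effect and camptothecin positive control wells for full effect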
#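 Read-out is percentage of cells bearing a perinucleolar compartment, from automated 20x imaging of fixed, Hoechst-stained PC3M PTB-GFP cells. Cells were seeded 4 h, then exposed 16 h to compound (23 nl of library stock) in duplicate plates.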
# Numbers without * were called inactive; u = inconclusive; x = no result shown; ! = not active in a repeat; [ ] = dose if it differs, or a comment. The list is not random: actives were taken first. Their share in the collection is about 10%. Unless noted, calls come from the whole dose curve; as a rule, active = well fitted curve in the direction sought with a large enough effect; inconclusive = small, poorly fitted or top-dose-only effect, or another doubt; inactive = no such curve, though single readings can be large; an effect the other way counts as inactive or inconclusive. Unless noted, % is set by controls: 0 for no effect and ±100 for the full control effect.
SMILES,ALOX12 inhib,aGal spleen mod,HPGD inh,GLA inh pH 4.5,ALDH1A1 block,PNC assembly inh
O=S(=O)(/N=S1/CC=CCN1S(=O)(=O)c1ccccc1)c1ccccc1 (configuration not stated),-21%,2%,7.9µM*,6,2µM*,u
COc1ccc(Br)cc1C(=O)Nc1cc(C)cc(C)c1,7%,-4%,-15%,2,20%,1
O=C(CCl)N=c1sccn1Cc1cccc2ccccc12,x,2%,x,3,20µM*,x
O=C(NCc1cccs1)C1CCC(CNS(=O)(=O)c2cccc3nsnc23)CC1 (configuration not stated),-5%,3%,-24%,4,22µM*,u
O=C(/C=C\NCC(=O)c1ccccc1)c1ccc2ccccc2c1,-8%,-11%,x,-4,4.5µM*,u
COc1cc([N+](=O)[O-])ccc1NC(=O)CSc1nc2ccccc2n1-c1ccccc1,2%,3%,-9%,-4,10µM*,37
O=C(c1ccc(Sc2cccc(Cl)c2)c([N+](=O)[O-])c1)N1CCN(c2ccccn2)CC1,x,-4%,x,-7,-7%,x
CC1(C)CNC(=O)c2sc(NC(=O)c3ccccc3Cl)nc2C1,x,-1%,x,1,13µM*,x
CN=C1N[C@H](c2ccccc2)N(c2ccccc2)S1,u,10%,13µM*,-10,1.3µM*,x
COc1ccccc1-c1nc2s/c(=C\c3cccs3)c(=O)n2n1,-7%,3%,-8%,1,-13%,-17
CCOC(=O)c1c(C)nc(SCC(N)=O)c(C#N)c1-c1ccccc1,-4%,-6%,0%,7,u,-114*
COc1ccc(CCN2C(=O)CC(NNc3ccc([N+](=O)[O-])cc3)C2=O)cc1OC (configuration not stated),x,-9%,x,-5,10µM*,x
O=C(Nc1ccccc1)N1CC2(CCN(C(=O)c3ccncc3)CC2)C1,0%,8%,-2%,x,-1%,x
O=C(c1cc(-c2ccc3c(c2)OCO3)on1)N1CCOCC1,3%,-3%,32µM*,-1,-2%,-23
CCOc1ccc(N2C(=O)CC(Sc3nc(CC(C)C)ccc3C#N)C2=O)cc1 (configuration not stated),x,10%,x,-13,u,x
CCOC(=O)c1c(NC(=O)C2=C(C)NC(=S)NC2c2ccc(F)cc2)sc(C)c1C (configuration not stated),u,-11%,u,-5,14µM*,-29
COc1cc(CN(C)Cc2ccccc2)cc(OC)c1O,-4%,-1%,-2%,-2,0%,u
N#CCCn1c(=O)c(-c2ccc(Cl)cc2)nc2cnc(Nc3ccccc3)nc21,x,-24%,x,x,19%,x
Cc1ccc(S(=O)(=O)NCC2CCC(C(=O)NCCCOC(C)C)CC2)cc1 (configuration not stated),-3%,0%,-25%,6,0.71µM*,u
Cc1ccc(C(=O)NNC(=S)NC(=O)c2ccc(Cl)cc2)cc1,u,8%,-16%,-3,-8%,70
CCOc1ccc(-n2c(SCC(=O)NCc3ccco3)nc3c(c2=O)SCC3)cc1,-4%,1%,-20%,-5,14µM*,u

# Bioassay records: PubChem BioAssay, National Center for Advancing Translational Sciences (NCATS)
